Screening results as filed in PubChem BioAssay.
Shown are actives, neighbours in structure and some others; about 12% of the full set was active somewhere.
L3MBTL1 block: inhibitors of human L3MBTL1; Q9Y468; AlphaScreen L3MBTL1–H3K9me1 peptide binding; Potency, µM (titrated, usually from 57.1 µM), for inactives: at the highest dose activity, negative = inhibition, actives largely listed as inhibitors; 230,000 compounds, 0.66% hits; note: % is set by controls: 0 for no effect and ±100 for the full control effect; nearly all actives have a fitted effect of over 60% in size
Target sequence (Q9Y468 whole entry, looked up): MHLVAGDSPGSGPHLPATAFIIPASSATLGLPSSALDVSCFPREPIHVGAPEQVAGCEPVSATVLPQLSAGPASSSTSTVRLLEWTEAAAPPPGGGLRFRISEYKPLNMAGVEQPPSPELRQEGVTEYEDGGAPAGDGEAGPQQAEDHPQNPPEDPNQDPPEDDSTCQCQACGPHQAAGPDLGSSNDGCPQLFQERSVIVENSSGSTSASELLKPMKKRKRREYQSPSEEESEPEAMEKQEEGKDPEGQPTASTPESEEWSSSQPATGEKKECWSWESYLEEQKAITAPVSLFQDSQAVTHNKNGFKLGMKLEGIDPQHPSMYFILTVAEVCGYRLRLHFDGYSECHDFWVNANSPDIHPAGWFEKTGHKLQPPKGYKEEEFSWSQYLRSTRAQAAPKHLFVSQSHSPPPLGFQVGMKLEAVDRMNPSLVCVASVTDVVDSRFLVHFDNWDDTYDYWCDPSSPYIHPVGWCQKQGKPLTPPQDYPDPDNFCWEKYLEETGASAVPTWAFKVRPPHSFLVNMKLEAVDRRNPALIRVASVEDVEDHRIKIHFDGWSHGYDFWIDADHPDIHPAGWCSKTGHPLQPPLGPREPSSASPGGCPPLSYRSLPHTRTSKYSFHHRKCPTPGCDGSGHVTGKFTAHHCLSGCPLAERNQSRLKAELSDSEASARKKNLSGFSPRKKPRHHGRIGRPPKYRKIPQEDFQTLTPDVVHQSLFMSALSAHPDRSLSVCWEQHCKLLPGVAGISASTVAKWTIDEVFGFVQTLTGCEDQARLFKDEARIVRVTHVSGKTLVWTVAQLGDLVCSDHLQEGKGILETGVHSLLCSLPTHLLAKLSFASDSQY
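AlphaScreen proximity signal between nickel-chelate acceptor and streptavidin donor beads (final 10 ug/mL) reports binding of 50 nM L3MBTL1 to 75 nM biotin-H3 K9me1 peptide; complex incubated with compounds 30 min at room temperature; cefsulodin titration as control.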
BAZ2B block: inhibitors of human BAZ2B bromodomain; Potency, µM (top dose mostly 114 µM), for the others: at the highest dose activity change, negative = inhibition, actives largely listed as inhibitors; Q9UIF8; 360,000 compounds, 4.4% hits; AlphaScreen BAZ2B-H3K14Ac peptide displacement; note: % is set by controls: 0 for no effect and ±100 for the full control effect; nearly all actives have a fitted effect of over 60% in size
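Complex of BAZ2B and biotin-H3K14Ac (50 nM apiece) forms over 30 min at RT, then faces library compounds up to 110 uM for another 30 min; AlphaScreen beads added, 20 min dark incubation, luminescence read.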
G9a inh: G9a (human) methyltransferase inhibition. Q96KQ7. G9a H3K9 monomethylation, AlphaScreen, 2 h. Potency, µM (top dose mostly 102 µM), for inactives: top-dose activity, negative = inhibition, most hits filed as inhibitors. 350,000 compounds, 8.8% hits. AID 504332; note: % is set by controls: 0 for no effect and ±100 for the full control effect; nearly all actives have a fitted effect of over 75% in size
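Chemiluminescent proximity detection of H3K9 monomethylation, read after 10 min bead incubation in the dark. Reaction: 20 nM G9a, 500 nM biotin-H3K9 peptide, 20 uM SAM cofactor, 2 h, room temperature, following 15 min enzyme-compound preincubation.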
HP1b binding inh: HP1-beta chromodomain-methylated histone interaction inhibition; 390,000 compounds, 0.56% hits; Potency, µM (series often up to 114 µM), for the others: at the top dose activity change, negative = inhibition, usual class: inhibitors; P83916; AlphaScreen HP1-beta / biotin-H3K9me3 peptide binding; note: nearly all actives have a fitted effect of over 70% in size
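Compound inhibition of the preformed complex between 50 nM HP1-beta and 50 nM biotinylated H3K9me3 peptide was read by AlphaScreen. Buffer was PBS pH 7.4 with 0.01% Tween-20. Incubations ran 30 min at room temperature, with 10 ug/mL donor/acceptor beads.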
JMJD2A Tudor: blocks the human JMJD2A Tudor domain | AlphaScreen JMJD2A-Tudor / H3K4me3 peptide binding | O75164 | 390,000 compounds, 4.4% hits | Potency, µM (highest dose often 114 µM), for the others: at the top dose activity change, negative = inhibition, most hits filed as inhibitors; note: % is set by controls: 0 for no effect and ±100 for the full control effect; nearly all actives have a fitted effect of over 50% in size
Sfp inh: blocks B. subtilis Sfp PPTase activity; Q9F4F7; Biochemical Sfp PPTase activity, qHTS; Potency, µM, inactives show largest response in the series, negative = inhibition, most hits filed as inhibitors; 310,000 compounds, 3.5% hits; AID 1490;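 note: the enzyme is Sfp with the accession as filed and its product quenches rhodamine fluorescence; 0% = enzyme reaction without inhibitor and -100% = no enzyme wells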
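After 15 min at room temperature with compound, 15 nM Sfp received 5 uM rhodamine-CoA plus 12.5 uM BHQ-2-ybbR (50 mM Hepes pH 7.6, 10 mM MgCl2). Rate came from the fluorescence difference over 30 min, ex 525/em 598 nm.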
An asterisk follows results filed as active; ? = inconclusive; . = not tested or not shown; ! = not active in a repeat; [ ] = remark or other dose. Calls come from the whole dose curve; as a rule, active = well fitted curve in the direction sought with a large enough effect; inconclusive = small, poorly fitted or top-dose-only effect, or another doubt; inactive = no such curve, though single readings can be large; an effect the other way counts as inactive or inconclusive. Potency is the fitted concentration of half-maximal effect.

SMILES | L3MBTL1 block | BAZ2B block | G9a inh | HP1b binding inh | JMJD2A Tudor | Sfp inh
COC1CC(C)C(OC)c2cc(O)cc(c2O)NC(=O)C(C)=CC=CC(C)C(OC(N)=O)C(C)=CC(C)C1OC (stereo unspecified) | . | . | . | 71µM* | 89µM* | .
Cc1cc(OC(=O)N(C)C)nn1C(=O)N(C)C | . | . | . | . | . | -11%
N#CC(C#N)=NNc1ccc(S(=O)(=O)N2CCCC2)cc1 | -9% | ? | ? | ? | ? | -5%
CC1/C=C/C=C/CC/C=C/C=C/C=C/C=C/C(OC2OC(C)C(O)C(N)C2O)CC2O[C@](O)(CC(O)C(O)CCC(O)CC(O)CC(O)CC(=O)OC(C)C(C)C1O)CC(O)C2C(=O)O (stereo partly specified) | . | . | -15%[2.33 µM] | . | . | -5%
O=C(Cc1ccccc1)Oc1coc(CSc2ncccn2)cc1=O | . | . | -7% | 18% | 14µM* | 1%
Brc1c(NC2=NCCN2)ccc2nccnc12 | -2% | 1% | 19µM*! | . | . | -8%
COc1ccccc1CN1CC[C@@]2(CCCN(C(=O)Oc3ccccc3)C2)C1 | . | . | 6%[12.7 µM] | . | . | -2%
O=C(COC(=O)Cc1ccccc1)Nc1cccnc1Cl | -6% | -13% | 8% | 34% | 1% | 0%
NCCCP(=O)(O)CC1CCCCC1 | . | . | 40%[59 µM] | . | . | -5%
O=[N+]([O-])c1ccc(N2CCCNCC2)c2ncccc12 | -7% | -22% | ? | 15% | -27% | -4%
Cc1cc(C=C2C(=O)N(C)C(=S)N(C)C2=O)c(C)n1-c1cccnc1 | -11% | 45µM* | 8.9µM* | -13% | -31% | -2%
Cc1c(F)c(F)c(COC(=O)C2C(/C=C(\Cl)C(F)(F)F)C2(C)C)c(F)c1F (stereo unspecified) | . | . | . | . | . | 9%
CC1=NN(c2ccccc2)C(=O)C1/C=C1\C(=O)NC(=O)N(c2cc(C)cc(C)c2)C1=O (stereo unspecified) | -5% | ? | ? | -21% | -30% | -18%
O=[N+]([O-])c1cccnc1N1CCCNCC1 | . | -3% | 45µM* | 10% | -17% | 10%
Cc1cc(/C=C2\C(=O)NC(=O)N(C)C2=O)c(C)n1-c1ccc2c(c1)OCO2 | -12% | ? | -50% | 19% | -32% | -15%
O=C(Nc1ccc(OC(F)(F)F)cc1)Oc1ccccc1N1CCCCC1 | . | -1% | . | 46% | -1% | 6%
COc1ccc(OC)c(N2C(=O)NC(=O)/C(=C\c3ccc([N+](=O)[O-])s3)C2=O)c1 | 10µM* | 28µM* | 8.9µM* | 25µM* | 28µM* | 22µM*
Cc1[nH]n(-c2ccccc2)c(=O)c1C(C[N+](=O)[O-])c1ccccc1Cl (stereo unspecified) | . | ? | ? | 5% | -17%[11.4 µM] | 2%
N.N.N.N.N.N.N.N.N.N.N.N.N.N.O.O.[Cl-].[Cl-].[Cl-].[Cl-].[Cl-].[Cl-].[Ru].[Ru].[Ru] | . | . | 3.2µM* | . | . | .
C=CCN1CC[C@]23c4c5ccc(O)c4O[C@H]2/C(=N/NC(=O)c2ccccc2)CC[C@@]3(O)[C@H]1C5 | . | . | 35µM* | 31% | -16% | 1%
N#CC(C#N)=NNc1ccc(OC(F)(F)F)cc1 | . | . | 10µM* | . | . | ?
CC(C)C1C(=O)O[C@@H]2CCN3CC=C(COC(=O)[C@](C)(O)[C@]1(C)O)[C@H]23 (stereo partly specified) | . | . | . | . | . | 23%
CCC(=NC(C)c1ccccc1)c1c(O)[nH]c(=O)[nH]c1=O (stereo unspecified) | . | 6% | . | 55% | 18%[57.1 µM] | 0%
Cc1[nH]n(-c2ccccc2)c(=O)c1C(c1ccc([N+](=O)[O-])cc1)c1c(C)[nH]n(-c2ccccc2)c1=O | ? | 40µM* | 11µM* | 35µM* | 18µM* | -11%
CCC(=NCCO)c1c(O)n(-c2ccccc2)c(=O)[nH]c1=O | . | 5% | 18%[2.33 µM] | 14% | -9% | 11%
SMILES | L3MBTL1 block | BAZ2B block | G9a inh | HP1b binding inh | JMJD2A Tudor | Sfp inh
CCCc1nn(C)c2c1C(c1ccncc1)C(C#N)=C(N)O2 (stereo unspecified) | -4% | 8% | ? | 35% | -25% | 8%
C=C(CC1(C(C)NP(=O)(c2ccccc2)c2ccccc2)CC1)c1ccccc1 (stereo unspecified) | . | . | . | . | . | -10%
CC/C(=N\Nc1ccccc1)c1c(O)n(-c2ccc(OC)cc2)c(=O)[nH]c1=O | -3% | -20% | 40µM* | 12% | -14% | ?
CC(C)n1c(N2CCN(S(=O)(=O)c3cccc([N+](=O)[O-])c3)CC2)nc2ccccc21 | -3% | -11% | . | 20% | ? | -2%
C#CCN1C(C)=C(C(=O)CCO)[C@@H](c2cccc(-n3oo3)c2)C(C(=O)OC)=C1C | . | . | . | . | . | -12%
CN(CCc1nnc(N)s1)[N+](=O)[O-] | 14% | -1% | 22µM* | 40% | -15% | -4%
CN1C(=O)NC(=O)/C(=C/c2ccc([N+](=O)[O-])s2)C1=O | . | 50µM* | 7.1µM* | ? | ? | 11µM*
O=[N+]([O-])c1ccc(N2CCCCCC2)c2ncccc12 | ? | 14µM* | 25µM* | ? | 16µM* | ?
CCCN1[C@H](C(=O)OC)C[C@@H]2CC[C@@H](O)C[C@@H]21 | . | . | . | . | . | 19%
Cc1cc(C=C2C(=O)N(C)C(=S)N(C)C2=O)c(C)n1C1CCCC1 | . | ? | 11µM* | -11% | ? | 56µM*
Cc1cc(/C=C2\C(=O)NC(=S)N(C)C2=O)c(C)n1C1CCCCC1 | -8% | -21% | ? | 21% | -15% | ?
CCCC[N+]12C3CC(C(CC)[C@H]1O)[C@@H]1C(O)C4(C[C@@H]12)c1ccccc1N(C)C34 (stereo partly specified) | . | . | . | . | . | 1%
C#C[C@]1(O)CCC2C3CCC4=C/C(=N/OCC(=O)NC(C)C(=O)NC(CCSC)C(=O)O)CC[C@]4(C)C3CC[C@@]21C (stereo partly specified) | . | 2% | 56µM* | 45% | -17% | -23%
CN1C(=O)C(=Cc2sc(=O)n(-c3ccccc3)c2N2CCCCC2)C(=O)N(C)C1=O | -11% | ? | 50µM* | 23% | -18% | -11%
CCC12C=CCN3CCC4(c5ccc(OC)cc5N(C)C4[C@@](O)(C(=O)OC)C1OC(C)=O)C32 (stereo partly specified) | . | . | . | . | . | 3%
CC[N+](CC)(CC)CCOc1cccc(OCC[N+](CC)(CC)CC)c1OCC[N+](CC)(CC)CC | 0% | -38% | 5.3µM*! | 25% | 22µM* | ?
CCN1C(=O)C(=Cc2cc(C)n(C3CC3)c2C)C(=O)N(CC)C1=S | -13% | -1% | 50µM* | 27% | -22% | ?
